# Source: PubChem BioAssay
# Calls of active or inactive are those of the source.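 The calls were made as follows, unless noted: active = inhibition at or above 50% at 10 µM; inactive = inhibition below 50%.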
# Legend:
# [1] = inhibitors of TNFa-induced NFkB p65 translocation, primary screen, imaging, HUVEC, MLSMR starter and 10KST1 sets (AID 438;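 active = inhibition above 20% together with a positive visual image hit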;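 also: compound added about 3h40 before a 20 min TNFalpha stimulation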;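 as to inhibition: signal is the nuclear over cytoplasmic p65 intensity ratio per well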); settings: HUVEC TNFa-induced p65 nuclear translocation; cell count: measured here: nuclei count (cytotoxicity indicator), at 2.08 µM unless noted; inhibition: at 2 µM, stronger effect = higher value unless noted
# [2] = reduction of polyQ htt aggregates in cells – imaging, exon1htt(103Q)mCFP cells, high-content imaging, primary screen (AID 483;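 active = visual image review flags a hit and inhibition of aggregation exceeds 20%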;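 also: compound exposure lasted 3 days before fixation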;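 as to nuclei count: percent of the per-plate median nuclei count of sample wells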); settings: exon1htt(103Q)mCFP cell line, aggregate imaging, at 2 µM; inhibition of aggregation: stronger effect = higher value; nuclei count: measured here: cell count, toxicity
# [3] = endothelial E-selectin expression blockers – imaging, HUVEC, immunofluorescence, MLSMR starter and 10KST1 sets, primary screen (AID 487;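 active = visually confirmed hit in the image check and inhibition above 20%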;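 as to inhibition: signal is fraction of cell area covered by stained E-selectin grains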;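 as to nuclei count: 100% = median nuclei count of all wells on the same plate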); settings: HUVEC TNFalpha-induced E-selectin immunofluorescence imaging, at 2 µM; inhibition: stronger effect = higher value; nuclei count: measured here: cell number, toxicity
# [4] = biological target: Voltage-gated potassium channel subunit beta-2 (Rattus norvegicus) (UniProt P62483); experiment: inhibitors of rat Kvbeta2 reductase activity – biochemical, NADPH fluorescence, primary screen (AID 622;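 active = fluorescence slope higher than the sample average by over 3 SD, cut at about -0.22 in these data, passing the limit was not always enough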;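 also: slope of raw intensity against log time taken from 70 to 1610 s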); settings: recombinant KvBeta, 4-cyanobenzaldehyde reduction, at 10 µM, stronger effect = higher value
# [5] = biological target: Voltage-gated potassium channel subunit beta-2 (Rattus norvegicus) (UniProt P62483); experiment: enhancers of rat Kvbeta2 NADPH turnover – biochemical, NADPH fluorescence, primary screen (AID 623;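 active = NADPH fluorescence slope more negative than the mean of all samples by about 3 SD, 99.7% confidence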;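 also: fluorescence intensity change per second fitted from 20 to 320 s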); settings: Recombinant KvBeta, NADPH fluorescence decrease slope, 10 min; at 10 µM; stronger effect = lower value
# [6] = biological target: Alpha-2C adrenergic receptor (Homo sapiens) (UniProt P18825); experiment: compounds altering alpha2C-coupled GIRK flux – cell-based, HEK293 alpha2C/GIRK1/2, thallium flux, primary screen (AID 624;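 active = fluorescence slope after compound addition differing from the mean of all screened samples at 99.7% confidence, in either direction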;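 also: slope of fluorescence ratio to pre-addition baseline per second over 15 to 24 s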); settings: thallium flux BTC fluorescence, at 10 µM, actives lie on both sides
# [7] = blockers of RIG-like receptor reporter activation – cell-based, Sendai virus stimulus, luciferase, 10K MLSCN set, TLR/RLR signaling modifier project, primary screen (AID 602276); settings: HEK293 RL24 IRF3 luciferase reporter, at 10 µM, stronger effect = higher value;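 also: firefly luciferase from ISG56 promoter only with Renilla not read in this screen; 0% = Sendai virus plus DMSO and 100% = medium plus DMSO without virus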
# [8] = TLR3 IRF3 reporter activation blockers – cell-based, poly I:C stimulus, luciferase, 10K MLSCN set, primary screen (AID 602277;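 active = inhibition of the reporter signal at or above 50%; inactive = inhibition below 50%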); settings: HEK293-TLR3 RL24 IRF3 luciferase reporter, at 10 µM, stronger effect = higher value
# Sequence of Alpha-2C adrenergic receptor (Homo sapiens) (P18825 whole entry, looked up): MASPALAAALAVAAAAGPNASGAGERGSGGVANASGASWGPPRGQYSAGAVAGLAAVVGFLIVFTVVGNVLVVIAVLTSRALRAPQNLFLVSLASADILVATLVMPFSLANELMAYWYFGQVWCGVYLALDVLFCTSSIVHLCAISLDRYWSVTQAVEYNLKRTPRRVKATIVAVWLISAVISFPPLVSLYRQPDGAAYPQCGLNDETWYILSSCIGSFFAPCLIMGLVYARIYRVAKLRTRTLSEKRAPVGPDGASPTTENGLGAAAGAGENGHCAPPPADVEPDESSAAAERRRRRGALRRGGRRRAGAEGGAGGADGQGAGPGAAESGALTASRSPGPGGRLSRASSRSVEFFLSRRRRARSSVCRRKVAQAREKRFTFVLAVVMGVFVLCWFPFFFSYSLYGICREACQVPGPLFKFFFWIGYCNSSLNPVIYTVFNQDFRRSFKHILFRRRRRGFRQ
# Sequence of Voltage-gated potassium channel subunit beta-2 (Rattus norvegicus) (P62483 whole entry, looked up): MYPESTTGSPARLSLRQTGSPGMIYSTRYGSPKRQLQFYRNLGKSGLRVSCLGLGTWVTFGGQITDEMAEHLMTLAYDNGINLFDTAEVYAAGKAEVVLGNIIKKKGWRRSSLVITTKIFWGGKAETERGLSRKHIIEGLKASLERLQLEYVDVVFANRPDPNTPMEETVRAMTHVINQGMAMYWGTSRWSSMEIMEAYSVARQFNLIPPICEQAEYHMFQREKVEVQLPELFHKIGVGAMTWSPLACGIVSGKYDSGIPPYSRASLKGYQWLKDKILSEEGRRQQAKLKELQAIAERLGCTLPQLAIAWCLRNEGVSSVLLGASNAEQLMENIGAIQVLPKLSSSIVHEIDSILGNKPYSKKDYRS
SMILES,cell count [1],inhibition [1],inhibition of aggregation [2],nuclei count [2] [%],inhibition [3],nuclei count [3] [%],fluorescence slope [4],NADPH fluorescence slope [5],slope [6],inhibition [7],inhibition [8]
C(#CCN1CCOCC1)COCC#Cc1ccccc1,422,1.2% (inactive),12.8% (inactive),94.4,-4.6% (inactive),112,-0.622 (inactive),-5e-05 (inactive),0.00639 (inactive),8.54% (inactive),30.6% (inactive)
Cc1oc2ccc(OC(=O)N(C)C)cc2c1C(=O)OC(C)C,450,0.8% (inactive),1.1% (inactive),99.7,-78.3% (inactive),155,-0.606 (inactive),-3.3e-05 (inactive),0.00801 (inactive),9.46% (inactive),-11.8% (inactive)
COc1ccc(C2SCC(=O)Nc3c2c(=O)[nH]n3C2CCCCCC2)cc1OC (stereo not drawn),316,21% (inactive),-0.4% (inactive),97.9,-11.5% (inactive),109,-0.614 (inactive),-4.2e-05 (inactive),0.00412 (inactive),13.9% (inactive),23.3% (inactive)
CCCNC(=O)c1c(N)n(Cc2ccc3c(c2)OCO3)c2nc3ccccc3nc12,699,-14.7% (inactive),-5.3% (inactive),104,-9.2% (inactive),107,-0.559 (inactive),-2.1e-05 (inactive),0.00324 (inactive),19.3% (inactive),24.3% (inactive)
O=C(C(Cc1ccccc1)NS(=O)(=O)c1ccc(F)cc1)N1CCC2(CC1)OCCO2 (stereo not drawn),381,-11.2% (inactive),-7% (inactive),99.8,-43.8% (inactive),122,-0.437 (inactive),8.6e-06 (inactive),0.00508 (inactive),11.2% (inactive),37.1% (inactive)
O=C(CCCOc1ccc(Cl)cc1Cl)N1CCC2(CC1)OCCO2,751,-20.4% (inactive),-14.9% (inactive),114,-51.1% (inactive),102,-0.365 (inactive),-4.9e-05 (inactive),0.0028 (inactive),-4.5% (inactive),-38.8% (inactive)
CN1CCC(N(C)c2ncnc3ccc(Br)cc23)CC1,336,5% (inactive),4.3% (inactive),94.9,42.2% (inactive),79.5,-0.606 (inactive),-3.4e-05 (inactive),0.00666 (inactive),10.9% (inactive),23.5% (inactive)
CCN(CC)CCN=Cc1c(O)n(CCC2=CCCCC2)c(=O)[nH]c1=O,677,-6% (inactive),-1.5% (inactive),94.9,5.2% (inactive),104,-0.618 (inactive),-1.2e-05 (inactive),0.00557 (inactive),-53.3% (inactive),-117% (inactive)
O=c1[nH]c(=O)n(Cc2ccc(F)cc2)c(O)c1C=NCCCN1CCOCC1,728,-22.4% (inactive),4.6% (inactive),105,35.3% (inactive),101,-0.441 (inactive),1.3e-06 (inactive),0.00502 (inactive),-0.0843% (inactive),3.86% (inactive)
COc1ccccc1N1CCN(Cc2c(F)cccc2F)CC1,410,-1.1% (inactive),13.8% (inactive),98.7,-26.3% (inactive),118,-0.431 (inactive),-1.4e-05 (inactive),0.00585 (inactive),15.2% (inactive),27.3% (inactive)
C=CCn1c(O)c(C(C)=Nc2ccc(N(CC)CC)cc2)c(=O)[nH]c1=O,327,2.5% (inactive),-15.3% (inactive),102,-33.7% (inactive),109,-0.492 (inactive),2.3e-05 (inactive),0.00389 (inactive),21.7% (inactive),25.5% (inactive)
Cc1nc2ccccc2c(=O)n1-c1ccc(F)cc1,321,-5% (inactive),7.1% (inactive),111,-36.4% (inactive),111,-0.456 (inactive),4.9e-06 (inactive),0.00327 (inactive),7.2% (inactive),36.9% (inactive)
CCOc1ccc(-n2c(O)c(C=NCCN(CC)CC)c(=O)[nH]c2=O)cc1,411,-1.5% (inactive),-1.7% (inactive),89.3,-87.3% (inactive),125,-0.553 (inactive),1.2e-05 (inactive),0.00486 (inactive),0.257% (inactive),1.28% (inactive)
CN(C)CCc1nc2ccccc2c(=O)n1-c1ccccc1,241,-2.3% (inactive),16.8% (inactive),96.8,-21% (inactive),124,-0.495 (inactive),-5e-05 (inactive),0.00675 (inactive),-20.1% (inactive),-35% (inactive)
COc1ccccc1/C=C1/C(=N/O)C2CCN1CC2,548,-15% (inactive),-6.2% (inactive),76.9,42.2% (inactive),105,-0.467 (inactive),-1.3e-05 (inactive),0.00314 (inactive),9.04% (inactive),36.5% (inactive)
CCOC(=O)C1SC2(C(F)F)CC1(O)c1c(c(OC)c3occc3c1OC)O2 (stereo not drawn),665,-5.1% (inactive),13% (inactive),98.5,52.9% (inactive),105,-0.326 (inactive),-5.6e-05 (inactive),0.00497 (inactive),4.1% (inactive),14.4% (inactive)
CCN1c2nc3ccccn3c(=O)c2CC2(C(=O)N(C)C(=O)N(C)C2=O)C1C (stereo not drawn),359,4.3% (inactive),-17.6% (inactive),104,-34% (inactive),114,-0.482 (inactive),1.6e-06 (inactive),0.00491 (inactive),19% (inactive),19.6% (inactive)
CCCCn1c(O)c(C(CC)=Nc2cccc(C(=O)O)c2)c(=O)[nH]c1=O,688,-5.8% (inactive),9.5% (inactive),86.6,-25.6% (inactive),105,-0.382 (inactive),2.4e-05 (inactive),0.00652 (inactive),9.53% (inactive),9.91% (inactive)
Cc1cc(OCC(=O)O)c2c3c(c(=O)oc2c1)CCCC3,361,5.7% (inactive),-15% (inactive),92.2,-74% (inactive),87.1,-0.117 (active),-1.4e-05 (inactive),0.00624 (inactive),-0.949% (inactive),-5.67% (inactive)
CN(C)c1cc(N)c2c(n1)CCC2 (tested in a mixture with another compound),443,-0.3% (inactive),-9% (inactive),98.2,-17.4% (inactive),124,-0.376 (inactive),-5.8e-05 (inactive),0.00598 (inactive),11.4% (inactive),17.8% (inactive)
CC(=O)Nc1ccc(OC(=O)c2ccccc2N)cc1,292,-3.4% (inactive),-8.5% (inactive),76.3,-96.3% (inactive),111,-0.447 (inactive),-1.3e-05 (inactive),0.00336 (inactive),3.45% (inactive),27.2% (inactive)
Cc1ccc(C)c(NC2=NCCCS2)c1,304,9.3% (inactive),15.3% (inactive),92.5,-82.5% (inactive),91,-0.566 (inactive),9.6e-06 (inactive),0.00513 (inactive),17.2% (inactive),22% (inactive)
CCN1c2nc3c(C)cccn3c(=O)c2CC2(C(=O)N(C)C(=O)N(C)C2=O)C1C (stereo not drawn),413,8.9% (inactive),8.3% (inactive),100,19.8% (inactive),111,-0.477 (inactive),-5.3e-05 (inactive),0.00711 (inactive),16.5% (inactive),17.7% (inactive)
COc1ccc(CCn2c(O)c(C=NCc3cccnc3)c(=O)[nH]c2=O)cc1OC,716,-1.7% (inactive),-17.3% (inactive),111,72.3% (active),90.2,-0.629 (inactive),1.1e-05 (inactive),0.00366 (inactive),19.4% (inactive),18.7% (inactive)
N#Cc1ccccc1Cn1cc(C(=O)C2CC2)c2ccccc21,390,-2.2% (inactive),-0.9% (inactive),101,-50.9% (inactive),107,-0.447 (inactive),-7.2e-05 (inactive),0.00467 (inactive),2.45% (inactive),19.3% (inactive)
O=C(O)C1(c2ccc(Cl)cc2)CCC1,433,7.5% (inactive),1.5% (inactive),104,-422% (inactive),158,-0.461 (inactive),2.3e-05 (inactive),0.00643 (inactive),12.9% (inactive),21.3% (inactive)
CCNc1ccc(P(=S)(N(C)C)N(C)C)cc1,441,16.7% (inactive),-8.4% (inactive),115,-422% (inactive),153,-0.622 (inactive),-1.6e-05 (inactive),0.00749 (inactive),10.5% (inactive),26.1% (inactive)
O=C1OCCC1NC1=NCCC1 (stereo not drawn),571,-9.6% (inactive),-1.8% (inactive),106,-16.4% (inactive),101,-0.45 (inactive),-5e-05 (inactive),0.00554 (inactive),-0.849% (inactive),13.5% (inactive)
